# From the supplement of paper PMC9262897, “Low-cost anti-mycobacterial drug discovery using engineered E. coli” (Nature Communications, 2022)
# Counter-ions that a name gives are not always drawn. ± gives the standard deviation of the averaged measurements.
# Columns and labels:
# Test in all cases: growth (OD600 after 10 h); higher = more growth (less inhibition)
# [1] = tested on: E. coli TESEC Alr+ wild-type control; details: compound 0.1 mM; raw OD600 reference: median of DMSO wells 0.241, cell-free background 0.041
# Procedure: (§1)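 TESEC Mtb Alr E. coli, or the Alr+ wild-type control, in 384-well plates with Prestwick library compounds at 0.1 mM and 1% DMSO, across arabinose induction levels of 1E3 to 1E7 nM. Growth is read as OD600 after 10 h at 37 °C in triplicate biological replicates.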
# [2] = tested on: E. coli TESEC Mtb Alr; details: compound 0.1 mM
# Procedure: as §1
# [3] = tested on: E. coli TESEC Mtb Asd; details: compound 0.1 mM
# Procedure: (§2)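 TESEC E. coli strains in which the native enzyme is deleted and replaced by arabinose-inducible Mtb Asd, DapB, CysH or TrpD, each grown in its selective medium. Strains were screened against the Prestwick library at 0.1 mM and 1% DMSO in 384-well format at low and high arabinose induction. Growth is read as OD600 after 10 h in triplicate.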
# [4] = tested on: E. coli TESEC Mtb DapB; details: compound 0.1 mM
# Procedure: as §2
# [5] = tested on: E. coli TESEC Alr+ wild-type control; details: compound 0.1 mM; raw OD600 reference: median of DMSO wells 0.49, cell-free background 0.052
# Procedure: (§3)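 TESEC Mtb Alr E. coli (ΔaraC ΔtolC ΔentC Δalr ΔdadX, arabinose-inducible Mtb Alr) or the Alr+ wild-type control strain, grown in defined M9-fructose medium without D-alanine in 96-well plates with Prestwick library compounds at 0.1 mM and 1% DMSO. Low Alr induction is 0.1 µM arabinose and high induction is 10 mM arabinose.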
# [6] = tested on: E. coli TESEC Mtb Alr; details: compound 0.1 mM; remark: listed apart in the source
# Procedure: as §3
# [7] = arabinose 1000 nM, raw OD600 reference: median of DMSO wells 0.294, cell-free background 0.041
# [8] = arabinose 10000 nM, raw OD600 reference: median of DMSO wells 0.264, cell-free background 0.041
# [9] = arabinose 100000 nM, raw OD600 reference: median of DMSO wells 0.201, cell-free background 0.041
# [10] = arabinose 1000000 nM, raw OD600 reference: median of DMSO wells 0.193, cell-free background 0.041
# [11] = arabinose 10000000 nM, raw OD600 reference: median of DMSO wells 0.146, cell-free background 0.041
# [12] = arabinose induction (level): High, raw OD600 reference: median of DMSO wells 0.331, cell-free background 0.041
# [13] = arabinose induction (level): Low, raw OD600 reference: median of DMSO wells 0.417, cell-free background 0.041
# [14] = arabinose induction (level): High, raw OD600 reference: median of DMSO wells […], cell-free background 0.041
# [15] = arabinose induction (level): Low, raw OD600 reference: median of DMSO wells 0.227, cell-free background 0.041
# [16] = arabinose 100 nM, raw OD600 reference: median of DMSO wells 0.413, cell-free background 0.052
# [17] = arabinose 10000000 nM, raw OD600 reference: median of DMSO wells […], cell-free background 0.052
Structure (SMILES),growth [1],"growth [2, 7]","growth [2, 8]","growth [2, 9]","growth [2, 10]","growth [2, 11]","growth [3, 12]","growth [3, 13]","growth [4, 14]","growth [4, 15]",growth [5],"growth [6, 16]","growth [6, 17]"
C#C[C@]1(O)CC[C@H]2[C@@H]3CCC4=CCCC[C@@H]4[C@H]3CC[C@@]21C [Lynestrenol],0.237 ± 0.0046,0.297 ± 0.0055,0.266 ± 0.015,0.18 ± 0.033,0.164 ± 0.0081,0.15 ± 0.0066,0.312 ± 0.033,0.387 ± 0.039,0.174 ± 0.0039,0.198 ± 0.027,0.451 ± 0.013,0.394 ± 0.0051,0.289 ± 0.0077
O=C(COc1ccc(Cl)cc1)N1CCN(Cc2ccc3c(c2)OCO3)CC1 [Fipexide hydrochloride],0.13 ± 0.0038,0.146 ± 0.0033,0.138 ± 0.0033,0.154 ± 0.0017,0.0771 ± 0.0022,0.144 ± 0.0034,0.207 ± 0.039,0.214 ± 0.025,0.167 ± 0.0018,0.234 ± 0.024,0.303 ± 0.022,0.38 ± 0.029,0.168 ± 0.033
COc1ccccc1Oc1c(NS(=O)(=O)c2ccc(C(C)(C)C)cc2)nc(-c2ncccn2)nc1OCCO [Bosentan],0.227 ± 0.0037,0.253 ± 0.0068,0.269 ± 0.014,0.276 ± 0.011,0.103 ± 0.0025,0.147 ± 0.0018,0.253 ± 0.045,0.335 ± 0.065,0.177 ± 0.022,0.247 ± 0.051,0.544 ± 0.091,0.417 ± 0.0042,0.237 ± 0.015
COc1ccc2c(c1)c(CC(=O)O)c(C)n2C(=O)c1ccc(Cl)cc1 [Indomethacin],0.141 ± 0.0034,0.186 ± 0.008,0.2 ± 0.0069,0.124 ± 0.0036,0.0963 ± 0.0012,0.105 ± 0.0024,0.172 ± 0.017,0.196 ± 0.036,0.156 ± 0.0079,0.214 ± 0.073,0.392 ± 0.0071,0.366 ± 0.032,0.143 ± 0.0065
O=C1OCCN1/N=C/c1ccc([N+](=O)[O-])o1 [Furazolidone],0.0406 ± 0.0001,0.041 ± 0.00078,0.04053 ± 0.00021,0.0418 ± 0.00065,0.03987 ± 0.00012,0.0412 ± 0.0008,0.056 ± 0.0037,0.0561 ± 0.0034,0.114 ± 0.0074,0.112 ± 0.012,0.05247 ± 0.00031,0.0572 ± 0.0027,0.05093 ± 0.00032
Cn1c(=O)c2c(ncn2CCO)n(C)c1=O [Etofylline],0.254 ± 0.003,0.283 ± 0.0029,0.276 ± 0.016,0.228 ± 0.011,0.195 ± 0.0066,0.145 ± 0.0023,0.396 ± 0.053,0.425 ± 0.033,0.192 ± 0.0028,0.264 ± 0.098,0.509 ± 0.055,0.414 ± 0.0083,0.349 ± 0.0046
CC(=O)OC(C)C[N+](C)(C)C (stereo not given) [Methacholine chloride],0.238 ± 0.0071,0.282 ± 0.0064,0.269 ± 0.0094,0.171 ± 0.011,0.187 ± 0.0089,0.134 ± 0.0072,0.361 ± 0.092,0.428 ± 0.025,0.2263 ± 0.0013,0.243 ± 0.023,0.466 ± 0.066,0.413 ± 0.021,0.361 ± 0.015
CC[N+](C)(C)Cc1ccccc1Br [Bretylium tosylate],0.253 ± 0.011,0.323 ± 0.02,0.261 ± 0.0084,0.22 ± 0.0026,0.1733 ± 0.00021,0.1633 ± 0.00072,0.484 ± 0.032,0.476 ± 0.018,0.221 ± 0.025,0.241 ± 0.013,0.624 ± 0.021,0.409 ± 0.015,0.324 ± 0.017
O=c1[nH]c(=O)n([C@H]2C[C@H](O)[C@@H](CO)O2)cc1I [Idoxuridine],0.2463 ± 0.002,0.285 ± 0.0078,0.268 ± 0.012,0.206 ± 0.0098,0.203 ± 0.0061,0.15 ± 0.0075,0.257 ± 0.057,0.276 ± 0.032,0.185 ± 0.0093,0.202 ± 0.03,0.483 ± 0.064,0.369 ± 0.032,0.376 ± 0.021
"OCC(O)CN1CCN(c2ccccc2)CC1 (racemic) [Dropropizine (R,S)]",0.241 ± 0.0033,0.283 ± 0.018,0.255 ± 0.0087,0.228 ± 0.014,0.174 ± 0.0046,0.144 ± 0.0086,0.364 ± 0.032,0.424 ± 0.03,0.2 ± 0.025,0.248 ± 0.026,0.431 ± 0.04,0.404 ± 0.014,0.361 ± 0.022
Cc1ccc(NC(=O)c2ccc(CN3CCN(C)CC3)cc2)cc1Nc1nccc(-c2cccnc2)n1 [Imatinib],0.171 ± 0.0085,0.23 ± 0.0032,0.241 ± 0.00089,0.141 ± 0.009,0.119 ± 0.0081,0.161 ± 0.0024,0.185 ± 0.02,0.334 ± 0.063,0.185 ± 0.011,0.217 ± 0.02,0.455 ± 0.046,0.4192 ± 0.0028,0.241 ± 0.018
CC(C)(C)NC[C@H](O)c1ccc(O)c(CO)c1 [Levalbuterol hydrochloride],0.235 ± 0.005,0.305 ± 0.011,0.273 ± 0.0041,0.197 ± 0.0075,0.214 ± 0.023,0.141 ± 0.0037,0.242 ± 0.05,0.32 ± 0.084,0.168 ± 0.033,0.179 ± 0.088,0.608 ± 0.014,0.4232 ± 0.00093,0.318 ± 0.01
CCc1nn(CCCN2CCN(c3cccc(Cl)c3)CC2)c(=O)n1CCOc1ccccc1 [Nefazodone HCl],0.0424 ± 0.00076,0.0444 ± 0.0031,0.04017 ± 0.00012,0.0431 ± 0.00062,0.0406 ± 0.00026,0.0473 ± 0.0025,0.0498 ± 0.0029,0.0479 ± 0.0011,0.05113 ± 0.00049,0.0483 ± 0.00036,0.0504 ± 0.00067,0.29 ± 0.2,0.0515 ± 0.001
CCOC(=O)[N-]c1c[n+](N2CCOCC2)no1 [Molsidomine],0.245 ± 0.0064,0.307 ± 0.0077,0.27 ± 0.0035,0.244 ± 0.048,0.182 ± 0.0019,0.166 ± 0.0027,0.305 ± 0.1,0.338 ± 0.084,0.207 ± 0.022,0.23 ± 0.02,0.562 ± 0.037,0.408 ± 0.014,0.313 ± 0.022
CN1CCCCC1CCN1c2ccccc2Sc2ccc([S+](C)[O-])cc21 (stereo not given) [Mesoridazine besylate],0.169 ± 0.0023,0.24 ± 0.012,0.266 ± 0.0092,0.225 ± 0.032,0.131 ± 0.0058,0.149 ± 0.005,0.204 ± 0.023,0.339 ± 0.091,0.191 ± 0.007,0.202 ± 0.027,0.568 ± 0.023,0.403 ± 0.0065,0.3 ± 0.02
